This is an account of results in PubChem BioAssay (NCI).

Compounds without any hit were thinned out: in the full panel of roughly 83,000, 20% have a hit.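 Percent growth is the endpoint: 0 to 100 indicates growth inhibition (40 means 60% inhibition), 0 means no net growth, and negative values indicate cell death.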 A number with no mark means an inactive call. Activity calls are given as the source filed them. How the source made its calls: active means growth percent below 10; inactive means the rest.

Test systems include SK-MEL-2 melanoma; EKVX NSCLC; SN12C renal; UO-31 renal; TK-10 renal; ACHN renal; CAKI-1 renal; A498 renal; CCRF-CEM leukemia; MOLT-4 leukemia; SR leukemia; RPMI-8226 leukemia; OVCAR-8 ovarian; OVCAR-5 ovarian; OVCAR-4 ovarian; SK-OV-3 ovarian; IGROV1 ovarian; OVCAR-3 ovarian; HS 578T breast; NCI/ADR-RES ovarian.
What all share (test): NCI-60 one-dose screen, 48 h (100 = growth as untreated, 0 = no growth, -100 = all killed)
Common to all, as to conditions: 10 µM unless noted

In the case of `C=C1CC[C@@H]2[C@](C)(COC(C)=O)[C@H](OC(C)=O)CC[C@@]2(C)[C@@H]1CC(Nc1ccc(S(=O)(=O)Nc2nccc(C)n2)cc1)C1=CCOC1=O` (stereo not given in full), the growth in the test with SK-MEL-2 melanoma was 40.1%; in the test on EKVX NSCLC, 79.2%; in the test on SN12C renal it was 25.1%; with UO-31 renal it was 33.4%; in the test with TK-10 renal it was 83%; in the test on ACHN renal it was -37.2% (active). In addition, the growth in the test on CAKI-1 renal is 61.4%; in the test with A498 renal it was 96.8%; with CCRF-CEM leukemia, -19.2% (active); with MOLT-4 leukemia, -1.85% (active); in the test with SR leukemia it was 0.793% (active); with RPMI-8226 leukemia it was -5.56% (active). The growth is 10.5% in the test with OVCAR-8 ovarian; 26.9% in the test on OVCAR-5 ovarian; 32.3% with OVCAR-4 ovarian; 101% in the test with SK-OV-3 ovarian; 25.8% in the test on IGROV1 ovarian; -45% (active) in the test with OVCAR-3 ovarian. The growth in the test on HS 578T breast was 68.6%; in the test with NCI/ADR-RES ovarian it was 20.9%.

As to `COc1cc(C(=O)n2nc(NCCCc3ccccc3)c3cc(N)ccc32)cc(OC)c1OC`, the growth was 87.6% in the test with SK-MEL-2 melanoma; 87.3% in the test with EKVX NSCLC; 99.3% in the test with SN12C renal; 68.6% with UO-31 renal; 97.7% in the test on TK-10 renal; 91.3% with ACHN renal. Besides, the growth is 92.6% in the test with CAKI-1 renal; 88.7% in the test on A498 renal; 69.4% in the test with CCRF-CEM leukemia; 78.6% in the test with MOLT-4 leukemia; 52.3% in the test with SR leukemia; 69.5% in the test on RPMI-8226 leukemia. Besides, the growth in the test with OVCAR-8 ovarian was 82.8%; with OVCAR-5 ovarian it was 93.3%; with OVCAR-4 ovarian, 105%; with SK-OV-3 ovarian it was 104%; with IGROV1 ovarian, 110%; in the test with OVCAR-3 ovarian it was 101%. Moreover, the figures for the growth in the test on HS 578T breast and with NCI/ADR-RES ovarian were 111% and 68.4%, respectively.

In the case of `CCCCCC(C)(O)C(C(=O)O)c1ccccc1` (stereo not given), the growth with SK-MEL-2 melanoma was 108%; in the test with EKVX NSCLC it was 104%; in the test on SN12C renal, 97.8%; in the test with UO-31 renal, 94.5%; in the test on TK-10 renal it was 104%; with ACHN renal, 96.1%. Also, the growth was 100% with CAKI-1 renal; 90.3% with A498 renal; 105% in the test on CCRF-CEM leukemia; 112% in the test with MOLT-4 leukemia; 102% in the test with SR leukemia; 101% in the test on RPMI-8226 leukemia. Also, the growth in the test on OVCAR-8 ovarian was 101%; with OVCAR-5 ovarian it was 96.1%; with OVCAR-4 ovarian, 102%; in the test on SK-OV-3 ovarian it was 101%; in the test with IGROV1 ovarian, 102%; with OVCAR-3 ovarian, 119%. The growth was 107% in the test with HS 578T breast and 112% in the test on NCI/ADR-RES ovarian.

With `Clc1ccc(C2=Nn3c(nnc3-c3cc(Cl)cc(Cl)c3Cl)SC2)cc1`, the growth in the test on SK-MEL-2 melanoma is 80.3%; with EKVX NSCLC it was 70.6%; with SN12C renal it was 88.4%; with UO-31 renal it was 51.6%; with TK-10 renal it was 87.4%; with ACHN renal, 58.2%. Further, the growth in the test on CAKI-1 renal was 78.7%; in the test on A498 renal, 55.9%; with CCRF-CEM leukemia it was 36.1%; with MOLT-4 leukemia, 26.7%; with SR leukemia, 2.55% (active); in the test on RPMI-8226 leukemia, 42.8%. Further, the growth is 71.8% with OVCAR-8 ovarian; 19.3% in the test on OVCAR-5 ovarian; 74.9% in the test with OVCAR-4 ovarian; 50.4% with SK-OV-3 ovarian; 22.7% in the test with IGROV1 ovarian; 8.59% (active) with OVCAR-3 ovarian. In addition, the growth in the test with HS 578T breast was 20.9%; in the test with NCI/ADR-RES ovarian, 5.52% (active).

As for `CC/C(=C(/c1ccc(Cl)cc1)c1ccc(OCCCN(C)C)cc1)c1ccc(OC)cc1`, the growth was 105% in the test with SK-MEL-2 melanoma; 91% with EKVX NSCLC; 83.3% with SN12C renal; 62.5% with UO-31 renal; 66.7% with TK-10 renal; 83.6% with ACHN renal. The growth with CAKI-1 renal is 82.3%; in the test on A498 renal, 76.3%; in the test with CCRF-CEM leukemia, 37%; with MOLT-4 leukemia, 28.1%; in the test on SR leukemia it was -40.6% (active); in the test with RPMI-8226 leukemia, -41.3% (active). The growth is 74.3% with OVCAR-8 ovarian; 73.5% in the test with OVCAR-5 ovarian; 86.6% in the test with OVCAR-4 ovarian; 102% in the test with SK-OV-3 ovarian; 63.4% in the test on IGROV1 ovarian; 68.8% with OVCAR-3 ovarian. In addition, the growth in the test on HS 578T breast is 84.8%; in the test on NCI/ADR-RES ovarian it was 82.9%.

In the case of `O=c1[nH]c(CN2CCN(c3ccccc3)CC2)nc2c(Br)cc(Br)cc12`, the growth is 91.2% in the test with SK-MEL-2 melanoma; 96.3% with EKVX NSCLC; 110% in the test with SN12C renal; 77.8% in the test on UO-31 renal; 120% with TK-10 renal; 101% with ACHN renal. Moreover, the growth with CAKI-1 renal was 99.7%; in the test on A498 renal, 121%; in the test with CCRF-CEM leukemia, 88.9%; in the test with MOLT-4 leukemia, 89.6%; with SR leukemia it was 3.49% (active); in the test on RPMI-8226 leukemia, 96.6%. Further, the growth in the test with OVCAR-8 ovarian was 104%; with OVCAR-5 ovarian it was 95.3%; with OVCAR-4 ovarian, 105%; in the test with SK-OV-3 ovarian it was 96.4%; in the test on IGROV1 ovarian it was 29.4%; in the test on OVCAR-3 ovarian, 103%. Moreover, the values for the growth in the test on HS 578T breast and with NCI/ADR-RES ovarian were 91.7% and 104%, respectively.

`CN1CCN(c2ccc(Nc3ncc4[nH]c(=O)n(Cc5ccccc5N)c4n3)cc2)CC1`: the growth with SK-MEL-2 melanoma is 104%; in the test with EKVX NSCLC it was 102%; in the test on SN12C renal it was 86.5%; in the test on UO-31 renal it was 62.5%; in the test with TK-10 renal, 86.4%; with ACHN renal it was 89.9%. For the same compound, the growth is 66.4% in the test with CAKI-1 renal; 66.4% with A498 renal; 96.4% in the test with CCRF-CEM leukemia; 93.4% in the test on MOLT-4 leukemia; 91% in the test on SR leukemia; 105% in the test with RPMI-8226 leukemia. In addition, the growth in the test with OVCAR-8 ovarian is 98.4%; in the test with OVCAR-5 ovarian it was 79.1%; in the test on OVCAR-4 ovarian, 93.6%; with SK-OV-3 ovarian it was 81.3%; in the test with IGROV1 ovarian, 77.6%; in the test on OVCAR-3 ovarian, 102%. The growth is 69.8% in the test with HS 578T breast and 102% in the test on NCI/ADR-RES ovarian.
